# Source: PubChem BioAssay (NCATS)
# Inconclusive results are not listed. Where a call stands in place of a potency, no number is given. Active and inactive are the calls of the source. Calls follow the shape of the dose curve; as a rule, active = well fitted inhibition curve with a large enough effect; inconclusive = small, poorly fitted or top-dose-only effect; inactive = flat fitted curve, though single readings scatter.
# Target: Calcium and integrin-binding protein 1 (Homo sapiens) (UniProt Q99828)
# Sequence (Q99828 whole entry, looked up): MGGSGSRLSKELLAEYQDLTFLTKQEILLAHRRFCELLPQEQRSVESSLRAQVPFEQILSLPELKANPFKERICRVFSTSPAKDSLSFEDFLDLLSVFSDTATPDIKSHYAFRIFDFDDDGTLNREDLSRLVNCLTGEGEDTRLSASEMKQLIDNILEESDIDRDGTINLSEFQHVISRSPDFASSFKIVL
# Assay: Primary qHTS for Identification of Calcium Integrin Binding Protein 1 (CIB1) Competitor (AID 1508620); also: top concentration of the series differs between compounds
# Procedure, shortened: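 Fluorescence polarization competition: GST-tagged CIB1 (1 uM final) preincubated with compound 15 min at room temperature, then FITC-labelled alphaIIb peptide (100 nM final) added. After 15 min at room temperature, polarization read at Ex 480/Em 540.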
row,SMILES,Potency
1,O=C(Nc1ccc2ccccc2c1)Nc1cccc(-c2ccncc2)n1,inactive
2,N#Cc1ccc(-c2nc(NCc3ccc(-c4ccnc(C(F)(F)F)c4)cc3)c3ccccc3n2)cc1,inactive
3,CN(CCc1cnc[nH]1)c1ncnc2ccc(-c3ccc4c(c3)OCO4)cc12,inactive
4,Cc1noc(C)c1-c1csc(N2CCC(C(N)=O)CC2)n1,inactive
5,Cc1cc(N[S+](=O)([O-])c2cc3c(cc2Cl)NC(=O)CO3)ccc1Cl,inactive
6,Cc1ccc(OCCn2c(CCNC(=O)c3cccc4cc[nH]c34)nc3ccccc32)cc1,inactive
7,Cc1cnc(-c2ccccc2C(C)C)nc1NCc1ccc(-c2cccc(S(N)(=O)=O)c2)cc1,inactive
8,Cc1cc(N[S+](=O)([O-])c2cc3c(cc2F)NC(=O)CC3)ccc1Br,inactive
9,CN(C)c1cccc(-c2cnc(N3CCC(C(N)=O)CC3)s2)c1,inactive
10,CC(C)(C)NC(=O)Nc1nnc(-c2ccncc2)s1,inactive
11,O=C(Nc1ccc(Cl)c(Cl)c1)Nc1nnc(-c2ccc(F)cc2)s1,inactive
12,CC(=O)c1ccc(N2CCN(S(=O)(=O)c3ccc(N4CCCC4=O)cc3)CC2)cc1,inactive
13,O=S(=O)(Nc1nccs1)c1ccc(NCc2ccccc2)cc1,inactive
14,COc1ccc(C2Nc3ccccc3C(=O)N2Cc2cccnc2)cc1COc1c(C)cccc1C (stereo not given),inactive
15,Cc1cc(NC(=O)Nc2nnc(-c3cccnc3)s2)ccc1Cl,inactive
16,Cc1cc(C)n2ncc(C(=O)Nc3ccc(C(F)(F)F)cc3)c2n1,inactive
17,c1csc(CNc2ccc(N3CCCCC3)cc2)c1,inactive
18,O=C(Cc1ccc(Cl)c(Cl)c1)Nc1ccc([S+](=O)([O-])Nc2cccc([N+](=O)[O-])c2)cc1,inactive
19,O=C1CCCC2=C1C(c1ccccc1C(F)(F)F)N=C(Nc1nc3ccccc3o1)N2 (stereo not given),inactive
20,COc1ccccc1NC(=O)C(OC(=O)CNC(=O)c1ccccc1)c1ccccc1 (stereo not given),inactive

row,SMILES,Potency
1,[O-][n+]1onc(-c2ccccc2)c1/C=N/O,inactive
2,CC(=O)Nc1sc2c(c1-c1ccccc1F)CCNC2,inactive
3,c1ccc(-n2cc(-c3nnc4n3CCCCC4)c3ccccc32)cc1,inactive
4,COc1ccc(C2Nc3ccccc3C(=O)N2Cc2ccccc2)cc1COc1ccc(C#N)cc1 (stereo not given),inactive
5,COc1ccc(C2c3ccc4ccccc4c3Oc3ncn(CCN4CCOCC4)c(=N)c32)cc1OC (stereo not given),inactive
6,Cc1ccc(NS(=O)(=O)c2ccc3c(c2)CCC(=O)N3)cc1F,inactive
7,O=C(O)c1ccc2c(c1)C(=O)N([C@H](Cc1ccc(-c3ccccc3)cc1)C(=O)O)C2=O,inactive
8,C[C@H]1CN(S(=O)(=O)c2ccc3c(c2)OCCO3)CCN1S(=O)(=O)c1c(F)cccc1F,inactive
9,O=S(=O)(c1ccc2ccccc2c1)N1CCN(S(=O)(=O)c2c(F)cccc2F)CC1,inactive
10,C=CCNc1oc(-c2cccc(F)c2)nc1C#N,inactive
11,Cc1cccc(-n2cnc3cc(C(=O)NC4CCCCC4)ccc32)c1,inactive
12,CC(=O)Nc1sc2c(c1-c1ccc3c(c1)CCO3)CCNC2,inactive
13,Cc1cc2c(s1)c1cnn(Cc3ccc(F)c(Cl)c3)c(=O)c1n2C,inactive
14,COc1cc(O)c(C(CC(=O)N2CCC(Cc3ccccc3)CC2)c2ccc3c(c2)OCO3)c(OC)c1 (stereo not given),inactive
15,COc1cc(F)c(S(=O)(=O)N2CCN(S(=O)(=O)c3ccc(NC(C)=O)cc3)CC2)c(F)c1,inactive
16,COc1ccc(C=O)cc1COc1ccc(NC(C)=O)cc1,inactive
17,O=C(O)c1ccc(-n2cccc2/C=C2\SC(=O)N(Cc3ccc(Br)cc3)C2=O)cc1,inactive
18,CC(C)(C)OC(=O)N1CCN(c2ccc(NCc3cc(-c4ccc(C#N)cc4)co3)cc2)CC1,inactive
19,Cc1cc(C)nc(NC(=S)N2CCN(c3ccc(NS(C)(=O)=O)nn3)CC2)c1,inactive
20,Cc1cc2c(s1)c1cnn(Cc3cc(F)ccc3C)c(=O)c1n2C,inactive

row,SMILES,Potency
1,Cc1cc(C)nc(NC(=S)N2CCN(c3ccc(F)cc3F)CC2)c1,inactive
2,Cc1ccc2nc3sc(C(=O)NC4CCCCC4)cc3cc2c1,inactive
3,CC(C)(C)OC(=O)N1CCN(c2ccc(NCc3ccc(-c4ccc(C#N)cc4)nc3)cc2)CC1,inactive
4,NC(=O)C1CCN(c2nc(-c3cccc(C(F)(F)F)c3)cs2)CC1,inactive
5,Cc1ccc(S(=O)(=O)Nc2ccc(NS(=O)(=O)c3ccc(C)cc3)c3ncccc23)cc1,inactive
6,Cc1ccc(-c2nn3c(-c4ccccc4)nnc3s2)cc1NC(=O)c1ccc(-c2cccc(Cl)c2)o1,inactive
7,FC(F)(F)c1ccccc1-c1nc(NCc2ccc(-c3cccnc3)cc2)c2sccc2n1,inactive
8,COc1ccnc(NC(=S)N2CCN(c3cccc(C(F)(F)F)n3)CC2)c1,inactive
9,O=C(Nc1cccc(-c2nn3c(=O)cc(N4CCNCC4)nc3s2)c1)c1ccon1,inactive
10,COc1ccnc(NC(=S)N2CCN(c3ccc4ccccc4n3)CC2)c1,inactive
11,c1cncc(CNc2ncnc3ccc(-c4ccc5c(c4)OCO5)cc23)c1,inactive
12,Cc1cc(NC(=O)Nc2nnc(C3CCCCC3)s2)ccc1Br,inactive
13,NC(=O)C1CCN(c2nc(-c3ccc(-c4ccccc4)cc3)cs2)CC1,inactive
14,FC(F)(F)c1cccc(Nc2ccc(CNc3nc(-c4ccccc4C(F)(F)F)nc4ccccc34)cc2)c1,inactive
15,CC(=O)Nc1sc2c(c1-c1ccc(F)cc1)CCNC2,inactive
16,CN(C)c1cnc2c(O)ccc(C(=O)O)c2c1,inactive
17,O=S(=O)(NC1CCC(NS(=O)(=O)c2c(F)cccc2F)CC1)c1ccc2c(c1)OCCO2 (stereo not given),inactive
18,O=C1OC(c2ccccc2)(c2ccccc2)N2CCN(C(=O)NCc3ccc(F)cc3)CC12 (stereo not given),inactive
19,COc1ccc(C(F)(F)F)cc1NC(=O)C(OC(=O)CNC(=O)c1ccccc1)c1ccccc1 (stereo not given),inactive
20,CC(C)c1ccccc1-c1nc2c(c(NCc3ccc(-c4cccnc4)cc3)n1)CCNC2,inactive
